# About 410 targets per protein were measured; listed, in parts, are those with the strongest signals and a random draw of the rest.
# B1: SP8524D-bot-399-27-399 (Bacteroides ovatus) (protein)
# chain: DAKYDTLDTHAYIEEALSSTSQKVTVQATGESFTTLNVHLSNLSSTDNHYKLVTDQSVLDTYNHINGTGYIMLPKDYYTLPETITVKAGQYAADALSIALKAFSQEMMKSGESYALPVKLVLQDGSISPMENTGTFVILAESIIEFSAPMFVGAPSLKANKFTESPETYSQYTIEVRFQVANTADRDRAVFKNGGDDANFILLRFEDPQSDNENYKAHSLVQIVGRNRLYLNPSNSFKPNEWQHLALVCDGSNYRLYINGVDSGVLSIPTGATTFSDVNWFCLGDDSYSRWGNCKILMSEARIWSVVRSASQIQNNMTQVSPKSVGLEAYWRFNEGQGNVFEDATGKGHTLTTSATPTWIDGILSTDKSTEWK
# What was measured:
# Experiment in all cases: glycan array binding signal (z-score within array); higher = stronger binding
# Details in all cases: glycan notation: IUPAC condensed, linker removed
# [1] = target: Fuc(a1-2)Gal(b1-3)GlcNAc(b1-3)[Gal(b1-4)GlcNAc(b1-6)]Gal(b1-4)Glc
# Outline: (§1)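 Negative Z-scores can be read as non-binding. The Z-score is calculated within each array and then averaged across arrays of one protein sequence at different concentrations or buffers and across linkers. Arrays, 3228 in all, were curated from the Consortium for Functional Glycomics database and kept only where the protein sequence was available.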
# [2] = target: Fuc(a1-2)Gal(b1-3)GlcNAc(b1-3)[Neu5Ac(a2-6)Gal(b1-4)GlcNAc(b1-6)]Gal(b1-4)Glc
# Outline: as §1
# Fuc(a1-2)Gal(b1-4)Glc = target: Fuc(a1-2)Gal(b1-4)Glc
# Outline: as §1
# [3] = target: Fuc(a1-2)Gal(b1-4)GlcNAc(b1-3)Gal(b1-4)GlcNAc(b1-3)Gal(b1-4)GlcNAc
# Outline: as §1
# Fuc(a1-2)[Gal(a1-3)]Gal = target: Fuc(a1-2)[Gal(a1-3)]Gal
# Outline: as §1
# [4] = target: Fuc(a1-2)[Gal(a1-3)]Gal(b1-3)GlcNAc(b1-6)GalNAc
# Outline: as §1
# [5] = target: Fuc(a1-2)[Gal(a1-3)]Gal(b1-4)GlcNAc(b1-6)GalNAc
# Outline: as §1
# [6] = target: Fuc(a1-2)[GalNAc(a1-3)]Gal(b1-3)GlcNAc(b1-2)Man(a1-3)[Fuc(a1-2)[GalNAc(a1-3)]Gal(b1-3)GlcNAc(b1-2)Man(a1-6)]Man(b1-4)GlcNAc(b1-4)[Fuc(a1-6)]GlcNAc
# Outline: as §1
# [7] = target: Fuc(a1-2)[GalNAc(a1-3)]Gal(b1-4)GlcNAc(b1-3)[Fuc(a1-2)[GalNAc(a1-3)]Gal(b1-4)GlcNAc(b1-6)]GalNAc
# Outline: as §1
# [8] = target: Fuc(a1-3)[GalNAc(b1-4)]GlcNAc
# Outline: as §1
# Fuc(a1-4)GlcNAc = target: Fuc(a1-4)GlcNAc
# Outline: as §1
# Gal(a1-3)Gal(b1-4)GlcNAc = target: Gal(a1-3)Gal(b1-4)GlcNAc
# Outline: as §1
# [9] = target: Gal(a1-3)[Gal(a1-4)]Gal(b1-4)GlcNAc
# Outline: as §1
# [10] = target: Gal(b1-3)GlcNAc(b1-3)Gal(b1-4)Glc
# Outline: as §1
# [11] = target: Gal(b1-3)GlcNAc(b1-3)Gal(b1-4)[Fuc(a1-3)]GlcNAc
# Outline: as §1
# [12] = target: Gal(b1-3)[Fuc(a1-4)]GlcNAc(b1-2)Man
# Outline: as §1
# [13] = target: Gal(b1-3)[GlcNAc(b1-6)]GalNAc
# Outline: as §1
# [14] = target: Gal(b1-4)GalNAc(a1-3)[Fuc(a1-2)]Gal(b1-4)GlcNAc
# Outline: as §1
# [15] = target: Gal(b1-4)GlcNAc(b1-2)Man(a1-3)[GlcNAc(b1-4)][Gal(b1-4)GlcNAc(b1-2)Man(a1-6)]Man(b1-4)GlcNAc(b1-4)GlcNAc
# Outline: as §1
# [16] = target: Gal(b1-4)GlcNAc(b1-3)Gal(b1-4)GlcNAc(b1-3)Gal(b1-4)GlcNAc(b1-3)Gal(b1-4)GlcNAc(b1-3)Gal(b1-4)GlcNAc(b1-2)[Gal(b1-4)GlcNAc(b1-3)Gal(b1-4)GlcNAc(b1-3)Gal(b1-4)GlcNAc(b1-3)Gal(b1-4)GlcNAc(b1-3)Gal(b1-4)GlcNAc(b1-6)]Man(a1-6)[Gal(b1-4)GlcNAc(b1-3)Gal(b1-4)GlcNAc(b1-3)Gal(b1-4)GlcNAc(b1-3)Gal(b1-4)GlcNAc(b1-3)Gal(b1-4)GlcNAc(b1-2)Man(a1-3)]Man(b1-4)GlcNAc(b1-4)[Fuc(a1-6)]GlcNAc
# Outline: as §1
# [17] = target: Gal(b1-4)GlcNAc(b1-3)Gal(b1-4)GlcNAc(b1-6)[Gal(b1-3)]GalNAc
# Outline: as §1
# Gal3S4S(b1-4)GlcNAc = target: Gal3S4S(b1-4)GlcNAc
# Outline: as §1
# Gal3S6S(b1-4)GlcNAc = target: Gal3S6S(b1-4)GlcNAc
# Outline: as §1
binder,measurement,setting,value
B1,glycan array binding signal (z-score),[1],-0.119
same,glycan array binding signal (z-score),[2],-0.348
same,glycan array binding signal (z-score),Fuc(a1-2)Gal(b1-4)Glc,-0.082
same,glycan array binding signal (z-score),[3],-0.049
same,glycan array binding signal (z-score),Fuc(a1-2)[Gal(a1-3)]Gal,1.34
same,glycan array binding signal (z-score),[4],-0.387
same,glycan array binding signal (z-score),[5],-0.255
same,glycan array binding signal (z-score),[6],-0.246
same,glycan array binding signal (z-score),[7],-0.238
same,glycan array binding signal (z-score),[8],1.02
same,glycan array binding signal (z-score),Fuc(a1-4)GlcNAc,6.02
same,glycan array binding signal (z-score),Gal(a1-3)Gal(b1-4)GlcNAc,-0.463
same,glycan array binding signal (z-score),[9],3.56
same,glycan array binding signal (z-score),[10],-0.359
same,glycan array binding signal (z-score),[11],-0.174
same,glycan array binding signal (z-score),[12],0.35
same,glycan array binding signal (z-score),[13],-0.01
same,glycan array binding signal (z-score),[14],0.229
same,glycan array binding signal (z-score),[15],-0.382
same,glycan array binding signal (z-score),[16],1.02
same,glycan array binding signal (z-score),[17],0.317
same,glycan array binding signal (z-score),Gal3S4S(b1-4)GlcNAc,-0.075
same,glycan array binding signal (z-score),Gal3S6S(b1-4)GlcNAc,0.506
